From PubChem BioAssay (NCATS)
Several values for one entry are separate records, joined by “and”; a condition that tells them apart may be missing. Identical values can stand only once. Records with an inconclusive call do not appear. A number with no mark means an inactive call. Activity calls are given as the source filed them. Calls come from the whole dose curve; as a rule, active = well fitted inhibition curve with a large enough effect; inconclusive = small, poorly fitted or top-dose-only effect; inactive = flat fitted curve, though single readings scatter.

How the values were obtained:
[1] = tested on: HEK293; experiment: Cytotoxic Profiling of Annotated Libraries Using Quantitative High-Throughput Screening (AID 1296008); conditions: Five cell lines viability, CellTiter-Glo ATP luminescence, 48-72 h; max response: stronger effect = lower value
Method in brief: (§1)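 Cytotoxicity was measured as CellTiter-Glo ATP luminescence, read after 10 min at room temperature. Compound treatment of the cells lasted 48 or 72 hr at 37 degrees Celsius in a qHTS format.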

[2] = tested on: HaCat; experiment: as above; conditions: Five cell lines viability, CellTiter-Glo ATP luminescence, 48-72 h; max response: stronger effect = lower value
Method in brief: as §1

[3] = tested on: NIH3T3; experiment: as above; conditions: Five cell lines viability, CellTiter-Glo ATP luminescence, 48-72 h; max response: stronger effect = lower value
Method in brief: as §1

[4] = tested on: KB-3-1; experiment: as above; conditions: Five cell lines viability, CellTiter-Glo ATP luminescence, 48-72 h; max response: stronger effect = lower value
Method in brief: as §1

[5] = tested on: HACAT; experiment: qHTS assay to identify novel small-molecules to repurpose for Merkel cell carcinoma treatment (AID 1296009); conditions: MCC and control cell lines, CellTiter-Glo viability, 72 h; at 44.8 µM (top of the series) unless noted
Method in brief: (§2)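 After compound transfer in DMSO, plates were kept 72 hr at 37 degree celsius. Luminescent ATP signal from CellTiter-Glo served as viability measure, normalized against DMSO and no-cell controls.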

[6] = tested on: MCC-13; experiment: as above; conditions: MCC and control cell lines, CellTiter-Glo viability, 72 h; series mostly up to 46 µM
Method in brief: as §2

[7] = tested on: CRL-7250; experiment: Cytotoxic Profiling of Annotated Libraries Using Quantitative High-Throughput Screening (AID 1296008); conditions: Five cell lines viability, CellTiter-Glo ATP luminescence, 48-72 h; max response: stronger effect = lower value
Method in brief: as §1

[8] = tested on: HEK293T; experiment: qHTS assay to identify novel small-molecules to repurpose for Merkel cell carcinoma treatment (AID 1296009); conditions: MCC and control cell lines, CellTiter-Glo viability, 72 h; at 44.8 µM (top of the series) unless noted
Method in brief: as §2
% is set by controls: 0 for no effect and ±100 for the full control effect; potency is the fitted concentration of half-maximal effect.
Note: nearly all actives have a fitted effect of over 60% in size.

CN[C@@H]1CN(c2ccc3c(=O)c(C(=O)O)cn(-c4nccs4)c3n2)C[C@@H]1OC
Potency [1]: 1.29 µM (active) | Potency [2]: 6.45 µM (active) | Potency [3]: 0.512 µM (active)

O=C(O)c1ccc(O)c2ncc(N3CCOCC3)cc12
max response [1]: 4.93% | outcome [2]: inactive | max response [4]: 3.25% | outcome [5]: inactive | Potency [6]: inactive

NC(=O)c1nnn(Cc2cc(Cl)c(C(=O)c3ccc(Cl)cc3)c(Cl)c2)c1N
Potency [1]: 20.9 µM (active) | max response [2]: -5.54% | max response [4]: -25.7% | Potency [6]: inactive

Nc1ccn([C@@H]2O[C@H](CO)[C@@H](O)[C@H]2O)c(=O)n1
max response [1]: -76.5% | Potency [2]: 29.6 µM (active) | Potency [3]: 0.526 µM (active)

COc1cc2nccc(Oc3ccc(NC(=O)Nc4ccc(F)cc4F)c(F)c3)c2cc1OC
max response [7]: -18.7% | Potency [6]: inactive

CC(C)(O)CC(=O)NCCn1ccc2ncnc(Nc3ccc(Oc4cccc(C(F)(F)F)c4)c(Cl)c3)c21
Potency [1]: 16.6 µM (active) | Potency [2]: 372 nM (active) and 3.66 µM (active) | Potency [6]: inactive

CC(C)C[C@H](NC(=O)c1cc2ccccc2s1)C(=O)N1CCN(C(=O)[C@H](CO)NS(=O)(=O)c2ccc(Cl)cc2Cl)CC1
Potency [1]: 18.7 µM (active) | max response [2]: -15.5% | max response [3]: -5.73% | Potency [6]: inactive

Cc1ccc(NC(=O)Nc2cc(C(F)(F)F)ccc2F)cc1Nc1ccc2c(c1)NC(=O)C2=Cc1ccc[nH]1
Potency [1]: 11.8 µM (active) | Potency [4]: 9.35 µM (active) | Potency [3]: 16.6 µM (active)

Cn1c(=O)c(Oc2ccc(F)cc2F)cc2cnc(NC3CCOCC3)nc21
max response [7]: -20.5% | max response [4]: -6.47% | max response [3]: -13.2% | Potency [6]: inactive

CC(C)N(CCCNC(=O)Nc1ccc(C(C)(C)C)cc1)C[C@H]1O[C@@H](n2cc(Br)c3c(N)ncnc32)[C@H](O)[C@H]1O
Potency [1]: 18.7 µM (active) | max response [2]: -6.68% | Potency [4]: 26.4 µM (active) | Potency [6]: inactive

NC(=O)c1noc([C@H](CCCC2CCCCC2)CC(=O)NO)n1
Potency [1]: 11.8 µM (active) | max response [4]: -19.6% and 9.75% | Potency [3]: 18.7 µM (active) and 16.4 µM (active)

OCCn1cc(-c2ccc3c(c2)CCC3=NO)c(-c2ccncc2)n1
max response [1]: 2.25% | max response [2]: 1.64% | max response [4]: -5.13% | max response [3]: -8.29% | Potency [6]: inactive

CC(C)(C)c1[nH]cnc1C=c1[nH]c(=O)c(=Cc2ccccc2)[nH]c1=O
Potency [7]: 0.0038 µM (active) | Potency [4]: 2.41e-05 µM (active) | max response [3]: -78.6% | Potency [6]: 0.0076 µM (active)

N=C1SC(=Cc2ccc(-c3ccc4c(c3)C(=O)NC4=O)o2)C(=O)N1c1ccc(Br)cc1
max response [1]: 1.89% | outcome [2]: inactive | outcome [4]: inactive | max response [3]: 1.79% | outcome [5]: inactive | Potency [6]: inactive

CNc1nc(-c2ccc3c(N)n[nH]c3c2)cc(N2C[C@@H](C(=O)NC3CCCCC3)CC[C@@H]2C)n1
Potency [1]: 7.43 µM (active) | max response [2]: -5.08% | Potency [6]: inactive

Cc1[nH]c(C=C2C(=O)Nc3ccc(S(=O)(=O)N(C)c4cccc(Cl)c4)cc32)c(C)c1C(=O)N1CCN(C)CC1
Potency [1]: 5.26 µM (active) | max response [2]: -0.347% | Potency [3]: 9.35 µM (active)

O=C(NC[C@H](O)CO)c1ccncc1Nc1ccc(I)cc1F
Potency [7]: 16.6 µM (active) | outcome [4]: inactive | Potency [3]: 8.33 µM (active)

CC1=C[C@@H]2[C@@H]([C@@H](O)C[C@@]3(C)[C@H]2C[C@@H](C)[C@]3(O)C(=O)CO)[C@@]2(C)Cc3cnn(-c4ccccc4)c3C=C12
Potency [1]: 10.3 µM (active) | Potency [2]: 20.6 µM (active) | Potency [3]: 14.6 µM (active) | Potency [6]: inactive

NC1(C(=O)N[C@@H](CCO)c2ccc(Cl)cc2)CCN(c2ncnc3[nH]ccc23)CC1
Potency [1]: 469 nM (active) and 517 nM (active) | max response [2]: -16.7% | max response [4]: -18% and -7.12% | max response [3]: -1.34% | outcome [3]: inactive | Potency [6]: inactive

O=C(Nc1ccc(OC(F)(F)F)cc1)c1sccc1NCc1ccnc2ccccc12
Potency [1]: 8.33 µM (active) and 20.6 µM (active) | outcome [2]: inactive | outcome [5]: inactive | Potency [6]: inactive

O=C(O)Cc1cccc(OCCCN(Cc2cccc(C(F)(F)F)c2Cl)CC(c2ccccc2)c2ccccc2)c1
Potency [1]: 16.6 µM (active)

CCCC1OC2C[C@@H]3[C@H]4CCC5=CC(=O)C=C[C@]5(C)[C@H]4C(O)C[C@]3(C)[C@]2(C(=O)CO)O1 (some centres not stated)
max response [7]: -14.4% | max response [4]: -2.26% | max response [3]: -21.2% | Potency [6]: inactive

Cc1cccc(-c2[nH]c(C(C)(C)C)nc2-c2ccc3c(c2)OCO3)n1
Potency [1]: 4.18 µM (active) | max response [2]: -21.5% | Potency [3]: 7.43 µM (active)

COc1cc2nc(-c3cc(F)ccc3O)nc(N[C@@H]3CNC[C@@H]3C(C)(C)O)c2cc1OC
Potency [1]: 14.8 µM (active) | Potency [2]: 26.4 µM (active) | Potency [4]: 16.6 µM (active) | Potency [6]: 20.9 µM (active)

CC(C)(C)c1nc(-c2cccc(NS(=O)(=O)c3c(F)cccc3F)c2F)c(-c2ccnc(N)n2)s1
max response [1]: -10.3% | max response [2]: -2.38% | max response [4]: -15.7% and -13.9% | max response [3]: -11.1% and -2.7% | Potency [6]: inactive

CCC[C@H](Nc1nc(-c2ccc(NC(=O)NCC)c(OC)c2)ncc1C)c1cccnc1
max response [1]: -101% | Potency [4]: 0.0047 µM (active) | max response [3]: -76.8% | Potency [6]: 0.0469 µM (active)

CN1N=C(N)c2cn([C@@H]3O[C@H](COP(=O)(O)O)[C@@H](O)[C@@H]3O)c3ncnc1c23
Potency [7]: 1.32 µM (active) | Potency [4]: 3.72 µM (active) | Potency [3]: 0.418 µM (active)

C=CCc1cccc(C=NNC(=O)CN2CCN(Cc3ccccc3)CC2)c1O
Potency [1]: 13.2 µM (active)

Oc1cc(O)cc(C=Cc2ccc(O)c(O)c2)c1
outcome [1]: inactive | max response [2]: -2.98% | max response [4]: -8.49% | max response [3]: 3.17% | outcome [8]: inactive | Potency [6]: inactive

O=S(=O)(NCCNCC=Cc1ccc(Br)cc1)c1cccc2cnccc12
Potency [1]: 7.43 µM (active) | max response [2]: -0.249% | max response [3]: -13.9%

O=C(Nc1ncc(SCCN2CCCC2)s1)[C@]1(c2ccc(S(=O)(=O)C3CC3)cc2)C[C@@H]1C1CCCCC1
Potency [1]: 16.6 µM (active) | Potency [3]: 23.5 µM (active) | Potency [6]: inactive

C[C@H]1[C@H](O)O[C@@H]2O[C@@]3(C)CC[C@@H]4[C@H](C)CC[C@@H]1[C@@]24OO3
Potency [1]: 3.32 µM (active) | max response [2]: -7.84% | Potency [4]: 20.9 µM (active)

O=C1CCCC(=O)C1C(=O)c1ccc(C(F)(F)F)cc1[N+](=O)[O-]
max response [7]: -12.8% | max response [4]: 8.25% | max response [3]: -10% | Potency [6]: inactive

O=C(Nc1cccc(Cl)c1)Nc1ncc(CCNc2ncnc3ccsc23)s1
Potency [2]: 2.09 µM (active)

OC(c1cc(C(F)(F)F)nc2c(C(F)(F)F)cccc12)C1CCCCN1 (configuration not stated)
outcome [2]: inactive | outcome [5]: inactive | Potency [6]: inactive

CN(C)CCCNC(=O)c1ccc(-c2cc(O)c3ncccc3c2)cc1
max response [2]: -4.67% | max response [3]: -2.36% | Potency [6]: inactive

O=C(C=Cc1ccc(O)cc1)c1ccc(O)cc1O
outcome [2]: inactive | max response [3]: -8.95% | outcome [5]: inactive | Potency [6]: inactive

CC1(C)C(N(O)C(=O)Nc2ccc(Cl)cc2)N(c2ccc(Cl)cc2)C(=O)N1CC(=O)NN=CC=Cc1ccc([N+](=O)[O-])o1 (configuration not stated)
Potency [6]: inactive
